SF-1 inh = inhibitors of human SF-1, primary screen, cell-based, CHO-K1, Gal4-SF-1 LBD, luciferase luminescence. CHO-K1 Gal4-SF-1 LBD luciferase reporter. 65,000 compounds, 0.55% hits. Steroidogenic factor 1 (Homo sapiens), Q13285. AID 525, 2006. inhibition, % at 10 µM;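 active = inhibition above the mean inhibition of all tested compounds plus 3 SD, cut at about 48% in these data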
Target sequence (Q13285 whole entry, looked up, the tested form may be a part): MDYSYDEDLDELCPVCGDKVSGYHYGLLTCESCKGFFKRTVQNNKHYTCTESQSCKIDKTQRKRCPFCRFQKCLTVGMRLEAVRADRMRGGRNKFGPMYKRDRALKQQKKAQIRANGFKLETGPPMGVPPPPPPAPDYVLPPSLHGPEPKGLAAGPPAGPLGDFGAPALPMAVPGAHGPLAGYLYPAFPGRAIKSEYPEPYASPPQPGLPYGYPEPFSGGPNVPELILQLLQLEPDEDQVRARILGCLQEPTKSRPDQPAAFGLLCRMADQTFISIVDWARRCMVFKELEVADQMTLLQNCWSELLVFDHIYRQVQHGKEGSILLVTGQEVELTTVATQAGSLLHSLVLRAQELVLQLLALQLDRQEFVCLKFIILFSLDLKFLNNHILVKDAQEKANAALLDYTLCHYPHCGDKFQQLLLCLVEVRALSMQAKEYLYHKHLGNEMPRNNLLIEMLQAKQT
Large screens that a line does not name were inactive. This excerpt belongs to a sample that is enriched for hits.

O=C(Nc1cccc(-c2nnc(-c3ccccc3)o2)c1)c1ccc(Br)o1	none
O=S1(=O)C=C(Sc2nc3cc(Cl)ccc3o2)c2ccccc21	SF-1 inh 70.8
O=C1c2ccccc2C(=O)N1CCCSc1nc2ccccc2o1	none
C(=N\n1cnnc1SCc1ccccc1)/c1ccco1	none
CCc1ccc2[nH]cc(C(=O)N3CCCCCC3)c(=O)c2c1	none
Cc1cc(C)c(C(=O)CSc2n[nH]c(=O)n2C2CC2)cc1C	none
COC(=O)c1ccc(Oc2cc(C)nc(-n3nc(C)cc3C)n2)cc1	SF-1 inh 51.1
Cc1cnc(NC(=O)CN2CCN(c3ccccn3)CC2)s1	SF-1 inh 61.3
c1ccc(N2CCN(c3nc4cc5c(cc4s3)OCO5)CC2)cc1	none
CC1CCc2nc(NC(=O)c3ccco3)sc2C1 (configuration not stated)	SF-1 inh 63.6
CCc1ccc2oc(-c3cc(N)cc(C)c3O)nc2c1	none
Cc1cc2c(c(=O)n1CCCn1ccnc1)C(c1ccco1)C(C#N)=C(N)O2 (configuration not stated)	none
c1ccc(OCCSc2ncnc3nc[nH]c23)cc1	none
Cc1cc2c(cc1C)NC(c1c(C)n(C)n(-c3ccccc3)c1=O)C1=C(CC(C)(C)CC1=O)N2 (configuration not stated)	none
Nc1nonc1-c1noc(CCCN2C(=O)c3ccccc3C2=O)n1	none
c1ccc(OCCSc2nnnn2-c2ccccc2)cc1	none
c1cc(CNc2ccc3c(c2)OCO3)ccn1	none
Cn1c(=O)c2cn3c(c2n(C)c1=O)C(c1ccccc1)CC(c1ccccc1)=N3 (configuration not stated)	none
Cc1ccc(OCc2nc(-c3ccccc3)no2)c(C)c1	none
COc1ccc(C(=O)Nc2ccc(C)cn2)c(OC)c1	SF-1 inh 82.1
C=CCOC(=O)c1[nH]c2c(c1C)C(=O)CC(c1cc(OC)c(OC)c(OC)c1)C2 (configuration not stated)	SF-1 inh 52.4
c1c2c(cc3sc(N4CCOCC4)nc13)OCO2	none
CCOC(=O)Cn1nnc(-c2cccc(OC)c2)n1	none
CCOC(=O)C1=C(C)NC2=C(C(=O)CCC2)C1c1cc(OC)ccc1OC (configuration not stated)	none
c1coc(-c2nnc(NC3=NCCC3)o2)c1	none
Cc1cc(C)n2nc(SCC3COc4ccccc4O3)nc2n1 (configuration not stated)	none
Cc1cc(C)n2c3c(c(C#N)c2n1)CCCC3	none
CC(=O)CC1(O)C(=O)N(CN2CCN(c3ccccc3)CC2)c2ccccc21 (configuration not stated)	none
O=C(C1CC1)N1CCN=C1SCc1cccc(F)c1	none
Clc1ccc(-n2ncc3c(N4CCCCCC4)ncnc32)cc1	SF-1 inh 76.2
Cc1cc(O)c(C2(C(F)(F)F)NCCNC2=O)cc1C (configuration not stated)	none
COc1ccc(CN/C=C2\CCCCC2=O)cc1	none
Cc1cc(Nc2ccc(F)cc2F)n2ncnc2n1	none
Cc1cc(N2CCc3ccccc32)n2ncnc2n1	none
Cc1c(C(=O)O)sc(=S)n1CCOc1ccccc1	none
O=C(Nc1ccc2c(c1)OCO2)c1cccs1	none
CCCc1[nH]nc2c1C1(C(=O)N(CC)c3ccccc31)C(C#N)=C(N)O2 (configuration not stated)	none
c1ccc(Cn2nnnc2CN2CCCC2)cc1	none
COc1ccc2nc(NC(=O)c3ccc(-n4nc(C)cc4C)cc3)sc2c1	none
Oc1c(CN2CCN(c3ccccn3)CC2)cc(Cl)c2cccnc12	SF-1 inh 67.1
O=C(Nc1nc2cc3c(cc2s1)OCO3)C1=COCCO1	SF-1 inh 62.2
Fc1ccc(Cn2nnnc2CN2CCc3ccccc3C2)cc1	none
COC(=O)C1=CN(C2CC2)C=C(C(=O)OC)C1c1ccccc1OC	none
CN(CCc1ccccn1)C(=O)CN(C)S(=O)(=O)c1ccc2c(c1)c(=O)n(C)c(=O)n2C	none
O=C(Nc1cccc(-c2nnc(-c3ccccc3)o2)c1)C1CCCCC1	none
COC(=O)C(Cc1ccc(O)cc1)NC(=O)c1ccccc1OC (configuration not stated)	none
c1cncc(-c2nnc(SCc3nc4ccccc4[nH]3)o2)c1	SF-1 inh 56.3
O=C(Cn1cc2c(n1)CCCC2)Nc1cc(-c2cccc(Cl)c2)no1	none
Brc1cccc(-c2nnc(-c3ccccc3)o2)c1	none
O=C(Nc1ccc(F)cc1)c1cccc2c1C(=O)N(Cc1ccccn1)C2	none
O=C(Nc1ccc2c(c1)OCO2)c1ccc(COc2ccc3c(c2)CCC3)o1	none
COC(=O)c1cc2sc(Cl)cc2n1CC(=O)N1CCCc2ccccc21	none
Cn1cccc1C(=O)NC(=O)CSc1nc2ccccc2s1	none
Nc1nnnn1/N=C/C(Br)=C/c1ccccc1	SF-1 inh 95.6
CCS(=O)(=O)Nc1cc(-c2nc3cccnc3s2)ccc1C	none
COCCCNC(=O)c1ccc(NS(C)(=O)=O)cc1	none
Cc1ccc(-c2cc3c(nn2)-c2ccccc2C3=O)cc1	SF-1 inh 88.1
CCCCOC(=O)c1[nH]c2c(c1C)C(=O)CC(c1cc(OC)c(OC)c(OC)c1)C2 (configuration not stated)	SF-1 inh 54.0
COc1ccc(-c2noc(CCCC(=O)O)n2)cc1	SF-1 inh 56.6
c1ccc(OCCSc2nnc3sc4ccccc4n23)cc1	SF-1 inh 54.2
C=CCNC(=O)CN(c1ccc(F)cc1)S(=O)(=O)c1ccc(OC)cc1	none
CCOC(=O)C1CCCN(c2ncnc3c2cnn3-c2ccc(OC)cc2)C1 (configuration not stated)	none
O=C(CSc1nnnn1-c1ccccc1)NC(=O)Nc1ccc2c(c1)OCCO2	none
O=C(c1cnsn1)N1CCN(c2ccccn2)CC1	none
CC1(C)CC(OC(=O)c2ccco2)CC(C)(C)N1O	none
CCOC(=O)c1ccc(NS(=O)(=O)c2ccc3[nH]c(=O)[nH]c3c2)cc1	none
Cc1ccc(-c2nc(NC(=O)CSc3nnnn3-c3ccccc3)ns2)cc1	none
COc1ccccc1NC(=O)N1CCN(c2ccccn2)CC1	none
CC(=O)c1c(C)[nH]c(C)c1C(C)=O	none
CCCN(CCC)CCSc1nc(O)c(C(C)C)c(=O)[nH]1	none
COc1ccc(-c2ccc(CCC(=O)O)n2C(C)C)cc1	none
CC1CN(c2ncnc3c2cnn3-c2ccc(Cl)cc2)CC(C)O1 (configuration not stated)	none
CCn1nnnc1-c1ccc(OC)c(S(=O)(=O)N2CCCCC2)c1	none
Cc1ccc(SCc2cc(=O)n3[nH]cnc3n2)cc1	none
O=S(=O)(Nc1cccnc1)c1ccc2c(c1)OCCO2	none
COC(=O)NCc1ccc(S(=O)(=O)N2CCOCC2)cc1	none
CS(=O)(=O)c1ccc2nc(NC(=O)c3ccco3)sc2c1	none
O=C(Nc1nc2ccccc2s1)c1ccc(Cl)s1	none
CCN(CC)c1ccc2c(c1)OC(N)=C(C#N)C2c1cccnc1 (configuration not stated)	SF-1 inh 64.6
CC(=O)Cc1nsc(NC(=O)c2cc(-c3cccc(C(F)(F)F)c3)oc2C)n1	none
CCOC(=O)C1=C(C)N(C)C(C)=C(C(=O)OCC)C1c1cccnc1	none
CCCCOC(=O)C(C)c1c(C)[nH]c(=S)[nH]c1=O (configuration not stated)	none
COc1ccc(N=CC2=C(O)CC(C)(C)CC2=O)cc1	none
CC1CCc2nc(NC(=O)Cc3cccs3)sc2C1 (configuration not stated)	none
CC(=O)c1c(C)[nH]c(C(=O)Nc2ccc(C)cn2)c1C	SF-1 inh 50.8
CC(C)Nc1nc(SCC(=O)Nc2ccccc2)nc(N2CCOCC2)n1	none
O=C1CCN(Cc2nnnn2CC2CCCO2)c2ccccc2N1 (configuration not stated)	none

Bioassay records: PubChem, The Scripps Research Institute Molecular Screening Center
